These results are taken from PubChem BioAssay (Tox21).

Values joined by “and” are separate entries in the source; they are usually repeats but may differ in a detail not shown here. Identical values can stand only once. A number with no mark means an inactive call. Inconclusive results are not listed. Active and inactive are the calls of the source. Unless noted, calls come from the whole dose curve; as a rule, active = well fitted curve in the direction sought with a large enough effect in the repeat runs; inconclusive = weak or mixed curves; inactive = no such curve, though single readings can be large; an effect the other way counts as inactive or inconclusive.

Experiment [1] is described as follows: qHTS assay for small molecule agonists of the p53 signaling pathway (AID 651631; calls by dose curve; note: nearly all actives have a fitted effect of over 15% in size; note: potency is the fitted concentration of half-maximal effect). Summed up:
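Testing took place in human colorectal HCT-116 cells with stable p53RE-driven beta-lactamase. After 16 h of compound exposure at 37 °C, a FRET substrate was added and fluorescence recorded 2 h later.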

The nature of experiment [2]: qHTS assay for small molecules that induce genotoxicity in human embryonic kidney cells expressing luciferase-tagged ATAD5 (AID 651632). Note: nearly all actives have a fitted effect of over 15% in size. Summed up:
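Luminescent reporter readout, HEK293T ATAD5-luc line: 16 hr drug exposure (37C, 5% CO2) followed by Amplite, 30 min RT.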

Experiment [3] in a line: qHTS assay for small molecule agonists of the p53 signaling pathway - cell viability (AID 651633; calls by dose curve; note: series mostly up to about 83 µM; nearly all actives have a fitted effect of over 30% in size). Summed up:
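p53RE-bla cells were treated with compound for 16 hours at 37 C. Cytotoxicity was then measured as CellTiter-Glo luminescence after 30 min at room temperature.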

Experiment [4] in a line: qHTS assay for small molecules that induce genotoxicity in human embryonic kidney cells expressing luciferase-tagged ATAD5 - cell viability (AID 651634; calls by dose curve; note: nearly all actives have a fitted effect of over 25% in size). The procedure, abridged:
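Viability read: CellTiter-Fluor fluorescence, 30 min at 37C. Cells: HEK293T, luciferase-tagged ATAD5. Exposure: 15.5 hr, 37C, 5% CO2, compound or DMSO vehicle.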

A short description of experiment [5]: qHTS assay for small molecule disruptors of the mitochondrial membrane potential - cell viability (AID 720634; calls by dose curve;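 note: human HepG2 liver cancer cells; series mostly up to about 83 µM; nearly all actives have a fitted effect of over 20% in size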). The procedure, abridged:
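HepG2, 1 hr compound, 37 C. ATP luminescence via CellTiter-Glo, 30 min RT, same well as m-MPI.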

A short description of experiment [6]: qHTS assay for small molecule disruptors of the mitochondrial membrane potential (AID 720635). The procedure, abridged: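 HepG2 cells exposed to compound 1 hr at 37C, then Mito-MPS dye 30 min. Ratio read of aggregate (540/590 nm) versus monomer (490/535 nm) fluorescence.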
Experiment [7] in a line: qHTS assay to test for compound auto fluorescence at 590 nm (red) in HepG2 cells (AID 720674). Summed up: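 Seeding: 2,000 HepG2 cells/well, MEM/10% FBS, overnight 37 C. Dosing: compound vs DMSO. Incubation: 1 hr, 37 C, 5% CO2. Read: fluorescence 540 ex/590 em, Rose Bengal sodium as red reference.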
Experiment [8] can be described thus: qHTS assay to test for compound auto fluorescence at 535 nm (green) in HepG2 cells (AID 720675).
The nature of experiment [9]: qHTS assay to test for compound auto fluorescence at 460 nm (blue) in HEK293 cells (AID 720678). Summed up: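 Intrinsic compound fluorescence is recorded in live HEK293 cultures after overnight incubation at 37C, 5% CO2, using excitation 405 nm and emission 460 nm. Values are referenced to triamterene.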
A short description of experiment [10]: qHTS assay to test for compound auto fluorescence at 590 nm (red) in HEK293 cells (AID 720679). The procedure, abridged: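 Red autofluorescence, HEK293 cells: 2,000 cells/well; attach 4-5 hr 37C; add 23 nL cpd or DMSO; incubate o/n 37C 5% CO2; read Ex540/Em590; Rose Bengal sodium reference.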
The nature of experiment [11]: qHTS assay to test for compound auto fluorescence at 535 nm (green) in HEK293 cells (AID 720680).
Experiment [12] can be described thus: qHTS assay to test for compound auto fluorescence at 460 nm (blue) in HEK293 cell free culture (AID 720681). The procedure, abridged: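 Compounds were added to cell-free DMEM with 10% FBS and fluorescence read directly. The blue channel used 405 nm excitation and 460 nm emission, with triamterene as the reference fluorophore.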
Experiment [13] can be described thus: qHTS assay to test for compound auto fluorescence at 535 nm (green) in HEK293 cell free culture (AID 720682). The procedure, abridged: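 DMEM + 10% FBS, cell-free; cpd or DMSO pinned in; Ex485/Em535 read; output as fluorescein-equivalent signal.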
A short description of experiment [14]: qHTS assay to test for compound auto fluorescence at 590 nm (red) in HEK293 cell free culture (AID 720683). The procedure, abridged: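 Cell-free wells of DMEM with 10% FBS received compound, and intrinsic fluorescence was read at excitation/emission 540/590 nm. Values expressed as equivalence to Rose Bengal sodium.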
The nature of experiment [15]: qHTS assay to test for compound auto fluorescence at 590 nm (red) in HepG2 cell free culture (AID 720684). Summed up: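 Compound was pinned into wells holding MEM with 10% FBS and no cells, and red fluorescence was read at Ex/Em 540/590 nm. Signal is expressed as auto fluorescence equivalency relative to Rose Bengal sodium.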
Experiment [16] in a line: qHTS assay to test for compound auto fluorescence at 460 nm (blue) in HepG2 cell free culture (AID 720685). The procedure, abridged: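 Compound (23 nL) or DMSO pinned into cell-free MEM with 10% FBS; blue fluorescence read at 405/460 nm excitation/emission, expressed as auto-fluorescence equivalency to triamterene.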
Experiment [17] is described as follows: qHTS assay to test for compound auto fluorescence at 535 nm (green) in HepG2 cell free culture (AID 720686).
The nature of experiment [18]: qHTS assay to test for compound auto fluorescence at 460 nm (blue) in HepG2 cells (AID 720687). Summed up:
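HepG2 cells in MEM with 10% FBS, attached overnight at 37 C, were exposed to compound or DMSO for 1 hr at 37 C, 5% CO2. Blue fluorescence was read at 405/460 nm, with triamterene as reference fluorophore.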

Experiment [19] addresses Glucocorticoid receptor (Homo sapiens) (UniProt P04150). The experiment in a line: qHTS assay to identify small molecule agonists of the glucocorticoid receptor (GR) signaling pathway (AID 720691; active = well fitted activation curve with a large enough effect in the signal ratio in the repeat runs, not every such curve was filed as active; the % refers to the signal ratio). The procedure, abridged: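 qHTS in GR-bla HeLa cells: 4 h settling at 37 C/5% CO2, 18 h compound incubation at 37 C, 2 h LiveBLAzer B/G FRET substrate at room temperature, fluorescence intensity measured.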

Experiment [20] shares this target. In words: qHTS assay to identify small molecule antagonists of the glucocorticoid receptor (GR) signaling pathway (AID 720692; active = well fitted inhibition curve with a large enough effect in the signal ratio in the repeat runs, not every such curve was filed as active; the % refers to the signal ratio). The procedure, abridged:
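Inhibition of glucocorticoid signalling is measured in HeLa cells with a GRE-controlled beta-lactamase reporter; cells are co-treated with compound and 5 nM dexamethasone (final) for 18 h before FRET substrate readout.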

Sequence of Glucocorticoid receptor (Homo sapiens) (P04150 whole entry, looked up): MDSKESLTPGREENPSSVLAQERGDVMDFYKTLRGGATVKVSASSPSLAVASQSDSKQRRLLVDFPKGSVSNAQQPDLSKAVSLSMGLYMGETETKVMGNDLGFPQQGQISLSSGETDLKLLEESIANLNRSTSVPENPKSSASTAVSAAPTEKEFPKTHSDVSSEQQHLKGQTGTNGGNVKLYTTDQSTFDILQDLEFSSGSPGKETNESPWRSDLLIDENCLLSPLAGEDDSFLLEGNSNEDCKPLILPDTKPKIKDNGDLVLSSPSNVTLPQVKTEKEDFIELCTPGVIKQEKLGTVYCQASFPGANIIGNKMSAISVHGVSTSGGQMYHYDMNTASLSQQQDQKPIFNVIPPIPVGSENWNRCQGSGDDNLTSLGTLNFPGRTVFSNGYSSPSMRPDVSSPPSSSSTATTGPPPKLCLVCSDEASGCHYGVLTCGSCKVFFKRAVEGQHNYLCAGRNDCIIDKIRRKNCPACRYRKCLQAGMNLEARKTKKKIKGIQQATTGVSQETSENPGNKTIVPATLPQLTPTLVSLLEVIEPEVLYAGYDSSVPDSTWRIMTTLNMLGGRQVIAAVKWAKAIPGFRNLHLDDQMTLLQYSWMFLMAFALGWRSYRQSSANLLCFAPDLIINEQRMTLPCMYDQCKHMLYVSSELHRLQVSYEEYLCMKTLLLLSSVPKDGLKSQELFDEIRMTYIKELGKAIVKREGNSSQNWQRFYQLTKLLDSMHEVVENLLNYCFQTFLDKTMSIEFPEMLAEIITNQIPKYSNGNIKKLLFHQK

Consider `CC(C)=CCC/C(C)=C/C(=O)O`, for which the Potency entry in experiment [1], in experiment [2], in experiment [3], in experiment [4], in experiment [5] and in experiment [6] was “inactive” throughout. For the same compound, the Potency result in experiment [9], in experiment [12], in experiment [16], in experiment [18], in experiment [19] and in experiment [20] was “inactive” throughout. In addition, the result in [7], in experiment [8], in experiment [10], in experiment [11], in [13] and in experiment [14] was inactive. Besides, the compound was called inactive in experiment [15] and in [17].

Regarding `Nc1nc(F)nc2c1ncn2[C@@H]1O[C@H](CO)[C@@H](O)[C@@H]1O`, in experiment [1], the Potency was 13.3 µM (active) and 8.41 µM (active). The Potency entry in experiment [2], in experiment [3], in experiment [4], in [5], in [6] and in experiment [9] was “inactive” each time. Also, the Potency entry in experiment [12], in [16], in experiment [18], in experiment [19] and in [20] was “inactive” throughout. Besides, the compound was called inactive in experiment [7], in [8], in [10], in experiment [11], in [13] and in experiment [14]. For the same compound, the compound was called inactive in experiment [15] and in experiment [17].

In the case of `COc1ccc(NC(C)=O)cc1`, the Potency result in [1], in experiment [2], in experiment [3], in [4], in experiment [5] and in [6] was “inactive” throughout. Further, the Potency result in [9], in experiment [12], in experiment [16], in [18], in experiment [19] and in [20] was “inactive” each time. Moreover, the result in [7], in experiment [8], in [10], in [11], in experiment [13] and in experiment [14] was inactive. The outcome in [15] and in [17] was inactive.

With `CCCc1ccc(N)cc1`, the Potency result in experiment [1], in [2], in experiment [3], in experiment [4], in experiment [5] and in experiment [6] was “inactive” in each case. Further, the Potency entry in experiment [9], in experiment [12], in [16] and in [18] was “inactive” throughout. The result in experiment [7], in [8], in [10], in experiment [11], in experiment [13] and in experiment [14] was inactive. The call in experiment [15] and in experiment [17] was inactive.

Turning to `CCC(C(=O)NC(N)=O)c1ccccc1` (configuration not stated), the Potency result in [1], in experiment [2], in [3], in experiment [4], in [5] and in [6] was “inactive” each time. The Potency entry in [9], in [12], in [16], in experiment [18], in experiment [19] and in [20] was “inactive” in each case. The compound was classed as inactive in experiment [7], in experiment [8], in experiment [10], in experiment [11], in experiment [13] and in [14]. In addition, the compound was classed as inactive in experiment [15] and in experiment [17].

For the compound `CCCCCCC(CCCCCCCCCCC(=O)OCC(COC(C)=O)OC(C)=O)OC(C)=O` (configuration not stated), the Potency entry in [1], in experiment [2], in [3], in experiment [4], in experiment [5] and in experiment [6] was “inactive” throughout. Besides, the Potency result in experiment [9], in experiment [12], in experiment [16], in experiment [18] and in experiment [19] was “inactive” throughout. For the same compound, the call in [7], in [8], in experiment [10], in [11], in experiment [13] and in [14] was inactive. Besides, the compound was classed as inactive in experiment [15] and in [17].
